Some of the results follow. Records with an inconclusive call do not appear. Active and inactive are the calls of the source. Calls come from the whole dose curve; as a rule, active = well fitted curve in the direction sought with a large enough effect; inconclusive = small, poorly fitted or top-dose-only effect, or effect the other way, or another doubt; inactive = no such curve, though single readings can be large or run the other way.

The assay in a line: High Content Assay for Compounds that inhibit the Assembly of the Perinucleolar Compartment: PC3M Caspase 3/7 Activation. The settings on record: PC3M-GFP caspase 3/7 activation, luminescence, 24 h; series mostly up to 46.1 µM. The source says:
High Content Assay for Compounds that inhibit the Assembly of the Perinucleolar Compartment NIH Chemical Genomics Center [NCGC] NIH Molecular Libraries Probe Centers Network [MLPCN] MLPCN Grant: MH082371-01A2 Assay Submitter (PI): Sui Huang, Northwestern University, Feinberg School of Medicine, Cell and Molecular Biology, Chicago, Illinois. The perinucleolar compartment (PNC) is a non-membrane-bound nuclear subdomain that is associated with but structurally distinct from the nucleolus. The PNC is a heritable trait, in which the number of PNCs per cell in daughter cells often mimics that of their mother cells. The PNC is heterogeneous in shape, is stable through interphase, disassembles during mitosis, and reassembles in early G1. The PNC is concentrated with newly synthesized RNA polymerase III (pol III) RNAs (MRP RNA, RNAse P H1 RNA, hY RNAs[hY1, 2, 5], Alu RNA, and SRP [7SL] RNA) and RNA binding proteins (nucleolin, PTB, CUG-BP, KSRP, Raver1, Raver2, and Rod). […] Extensive in vitro studies have shown that the PNC is unique to tumor cells and preferentially forms in tumor cells derived from solid tissues. Examination of cancer cell lines from various origins and malignant capacities has shown that PNC prevalence correlates with the malignancy of tumors and has the potential to be developed as a pan-cancer prognostic marker. […] Although the PNC is associated with a DNA locus and a handful of components have been identified, much remains to be investigated regarding the structure and function of the PNC and its mechanistic link to cancer. We have previously shown that PNC prevalence reduction is a valid strategy to identify compounds that can be used to study the structure and function of the PNC. It is necessary, however, to create a screening platform that is able to test a large number of compounds in an automated fashion. Here we report the development and robustness of an automated whole-cell phenotypic image-based screening assay that is capable of identifying such compounds. We conducted a followup assay to measure the effects of the lead candidates on Caspase 3/7 activation using a luminescent Caspase kit (Caspase 3/7 Glo). The highly metastatic PC3M-GFP reporter cell line was used in this study.
Caspase 3/7 Assay 1. Cells at a density of 75-90% confluency in T175 flasks were harvested using 7 ml TrypLE Express cell dissociation reagent. After dissociation (5 minutes room temperature incubation) 10 ml of complete media was added to the TrypLE/cell suspension. The liquid was transferred to a 50 ml Conical tube and cells were pelleted at 1000 RPM for 5 min. Supernatant was removed and cells were resuspended to a final density of 150-200 cells/ul in complete media. 2. Cells were plated in 5 ul volume (2000 cells/well) into 1536 well White solid bottom plates and allowed to recover and adhere at 37 C in a humidified 5% CO2 incubator for 4 hours. 3. After 4 hour incubation, compound libraries (23 nl of […] in columns 5-48) were transferred to the plates in duplicate using a 1536 well pintool. Camptothecin positive control (59 uM final) was added to column 2 and 1:3 dilutions of camptothecin was added to column 3. DMSO negative controls were present in columns 1 and 4. 4. After a 24 hour incubation in the 37 C incubator, all wells were treated with 3 ul of Caspase Glo 3/7 reagent using a multidrop combi dispenser (ThermoFisher). Bubbles that formed during dispensing were removed by spinning the plates for 1 minutre at 1500 RPM on a table top centrifuge. Plates were incubated at room temperature for 5 minutes. 5. Luminescencent signal was detected on a Viewlux CCD based imager (PerkinElmer) with a clear filter and a 30 second integration time. The The PC3M cell line stably expressing the PTB-GFP was provided by Sui Huang of Northwestern University. The media and cell culture reagents were purchased from Invitrogen (Carlsbad, CA). […]
On to `Cn1c2ccccc2c(=O)c2c(=O)n(Cc3ccco3)c(COc3ccccc3)nc21`, for which the result was inactive.
Turning to `COC(=O)c1ccc(CSc2ccccc2C)o1`, the result was inactive.
Regarding `CC1(c2cccc([N+](=O)[O-])c2)CC(C)(C)N(C(=O)c2ccccc2)c2ccccc21` (stereo unspecified), the molecule was called inactive.
For the molecule `COC(=O)C1=C(C)N(c2ccc(Br)cc2)C(=O)/C1=C\c1ccco1`, the molecule was called inactive.
The result for `CCOC(=O)c1c(-c2cccc(C)c2)csc1NC(=O)c1c(-c2ccccc2)noc1C` reads “inactive”; that for `N=c1c2c(-c3ccccc3)c(-c3ccccc3)n(Cc3ccccc3)c2ncn1CCCO`, “inactive”.
